About 79,000 compounds went through this panel and 15% of them were active in at least one assay; those are over-represented in the sample as a whole. Unmarked numbers belong to inactive results. Active and inactive are the calls of the source. No stated cut-off is given here; in the data, active means growth inhibition above about 70%; inactive means the rest.
Assay: NCI Yeast Anticancer Drug Screen. Data for the rad18 strain (AID 177)
Details: S. cerevisiae rad18 mutant growth inhibition, stronger effect = higher value
Protocol: Growth inhibition of yeast strains with defined genetic alterations is measured as a screen for potential anti-cancer activity. Selected strains with alterations in DNA damage repair or cell cycle control were exposed to compounds and growth inhibition was measured relative to vehicle treated controls. The strain used in this assay is rad18

SMILES	growth inhibition (at 1.2 µM) [%]	growth inhibition (at 3.7 µM) [%]	growth inhibition (at 11.0 µM)	growth inhibition (at 33.0 µM)	growth inhibition (at 100.0 µM)
COc1ccc(N=CN(C)C)c(C)c1	-50	-55	-8%	89% (active)	93% (active)
COc1ccc(C2C3=C(COC3=O)OC(C)(C)Oc3cc4c(cc32)OCO4)cc1OC (stereo not given)	-4	5	7%	41%	94% (active)
CC(=O)Nc1ccc(/C=C/[N+](=O)[O-])cc1	3	6	12%	25%	92% (active)
CC1OC(O[C@H]2/C=C/C=C/C=C/C=C/C=C/C=C/C=C/[C@H](C)[C@@H](O)[C@@H](C)[C@H](C)OC(=O)C[C@H](O)C[C@H](O)CC[C@@H](O)[C@H](O)C[C@H](O)C[C@]3(O)C[C@H](O)[C@@H](C(=O)O)[C@H](C2)O3)C(O)C(N)C1O (stereo not given in full)	-20	35	97% (active)	98% (active)	97% (active)
O=[N+]([O-])c1cc[n+]([O-])cc1	-2	0	3%	16%	98% (active)
Cc1ccc2c(c1)C1(SC(C)C(=O)N1c1ccc(Cl)cc1)C(=O)N2 (stereo not given)	4	17	54%	97% (active)	98% (active)
COc1ccc(/C=C/c2sc3ccccc3[n+]2CCCCI)cc1OC	-3	0	9%	86% (active)	96% (active)
NC(=O)C(=O)NNc1ccccc1	6	17	65%	92% (active)	97% (active)
